Sfp inh – blocks B. subtilis Sfp PPTase activity | Biochemical Sfp PPTase activity, qHTS | 310,000 compounds, 3.5% hits | Q9F4F7 | Potency, µM, without a hit: largest response in the series, negative = inhibition, most hits filed as inhibitors;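 also: the enzyme is Sfp with the accession as filed and its product quenches rhodamine fluorescence; potency is read from the fitted curve at half-maximal effect; 0% = enzyme reaction without inhibitor and -100% = no enzyme wells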
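Fluorescence-quenching assay: 15 nM Sfp-PPTase preincubated 15 min at room temperature with compound, then 5 uM rhodamine-CoA and 12.5 uM BHQ-2-labelled YbbR peptide added. Fluorescence (ex 525/em 598 nm) read at start and after 30 min; difference gives rate.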
ALDH1A1 inh-1 – ALDH1A1 (human) enzyme inhibition | P00352 | Purified ALDH1A1, NADH fluorescence, propionaldehyde substrate | Potency, µM (series often up to 75.3 µM), for inactives: top-dose activity, negative = inhibition, actives largely listed as inhibitors | 220,000 compounds, 7.3% hits | AID 1030; active = well fitted inhibition curve with a large enough effect, not every such curve was filed as active; inconclusive = small, poorly fitted or top-dose-only effect, or another doubt; inactive = no such curve, though single readings can be large or run the other way;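 also: potency is read from the fitted curve at half-maximal effect; plate controls were no enzyme wells and a reference inhibitor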
RGS12 GoLoco inh – blocks human Gai1 binding to RGS12 GoLoco peptide, red readout; P63096; Gai1:RGS12 GoLoco peptide FP, rhodamine, 10 min; Potency, µM (doses to about 61.6 µM), inactives show at the top dose activity, negative = inhibition, most hits filed as inhibitors; 230,000 compounds, 0.44% hits; AID 880; active = well fitted inhibition curve with a large enough effect, not every such curve was filed as active; inactive = no such curve, though single readings can be large or run the other way; also: potency is read from the fitted curve at half-maximal effect; % is scaled to controls: 0 for no effect and ±100 for the full control effect; nearly all actives have a fitted effect of over 30% in size
NPSR antag – antagonists of human neuropeptide S receptor cAMP signaling | Q6W5P4 | CHO-NPSR cells, cAMP TR-FRET, antagonist mode | Potency, µM (series often up to 38.3 µM), for inactives: at the highest dose activity change, negative = inhibition, hits mostly inhibitors | 220,000 compounds, 1% hits | AID 1461; also: potency is read from the fitted curve at half-maximal effect; % is scaled to controls: 0 for no effect and ±100 for the full control effect; nearly all actives have a fitted effect of over 50% in size
Target sequence (Q6W5P4 whole entry, looked up): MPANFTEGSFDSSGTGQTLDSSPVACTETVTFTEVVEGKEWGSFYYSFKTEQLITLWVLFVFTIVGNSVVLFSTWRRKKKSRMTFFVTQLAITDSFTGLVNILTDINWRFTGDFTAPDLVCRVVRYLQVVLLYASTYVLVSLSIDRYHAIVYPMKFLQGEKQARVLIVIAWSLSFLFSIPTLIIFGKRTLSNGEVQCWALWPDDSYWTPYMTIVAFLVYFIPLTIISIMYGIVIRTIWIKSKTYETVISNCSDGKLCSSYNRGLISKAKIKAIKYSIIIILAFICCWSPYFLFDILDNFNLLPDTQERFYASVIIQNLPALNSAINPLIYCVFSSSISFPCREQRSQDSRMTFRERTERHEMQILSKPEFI
FBPA coupling cs – counter-screen for Giardia aldolase inhibitors: coupling enzyme system | coupling enzyme system counterscreen, AmpLite Red fluorescence | activity change, negative = inhibition, % at 58.2 µM, hits read low | 290,000 compounds, 0.67% hits; in the data active = activity change below about -30%; also: % is scaled to controls: 0 for no effect and ±100 for the full control effect
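Counterscreen lacking aldolase: glyceraldehyde-3-phosphate coupling-enzyme reagent preincubated 10 min at RT with compound (at 57.5 uM final), then substrate/coupling system with AmpLite Red added; fluorescence read at 525/598 nm after 20 min RT.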
KDM4E inh – inhibitors of human JMJD2E histone demethylase; B2RXH2; JMJD2E catalytic domain, FDH-coupled NADH fluorescence (FDH is formaldehyde dehydrogenase); Potency, µM (titrated, usually from 57.1 µM), for inactives: at the highest dose activity change, negative = inhibition, usual class: inhibitors; 230,000 compounds, 1.6% hits; active = well fitted inhibition curve with a large enough effect, not every such curve was filed as active; inconclusive = small, poorly fitted or top-dose-only effect, or another doubt; inactive = no such curve, though single readings can be large or run the other way;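 also: potency is read from the fitted curve at half-maximal effect; 0% = wells with enzyme and -100% = buffer wells without enzyme; nearly all actives have a fitted effect of over 50% in size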
ALDH1A1 inh-2 – Confirms inhibition of human ALDH1A1 with counterscreen; shares compounds with ALDH1A1 inh-1; purified ALDH1A1, NADH fluorescence, propionaldehyde/NAD+; Potency, µM (titrated, usually from 57.1 µM), for the others: top-dose activity change, negative = inhibition, hits mostly inhibitors; 90 compounds, 90% hits; AID 493210; calls by dose curve
Sfp inh conf – confirmation of Bacillus subtilis Sfp PPTase inhibitors; shares compounds with Sfp inh; Sfp PPTase enzymatic assay, qHTS titration; Potency, µM (titrated, usually from 114 µM), for inactives: at the highest dose activity change, negative = inhibition, most hits filed as inhibitors; 380 compounds, 79% hits; AID 2701;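 also: potency is read from the fitted curve at half-maximal effect; plate controls were uninhibited Sfp reaction for no effect and no enzyme control for full effect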
Target sequence (Q9F4F7 whole entry, looked up): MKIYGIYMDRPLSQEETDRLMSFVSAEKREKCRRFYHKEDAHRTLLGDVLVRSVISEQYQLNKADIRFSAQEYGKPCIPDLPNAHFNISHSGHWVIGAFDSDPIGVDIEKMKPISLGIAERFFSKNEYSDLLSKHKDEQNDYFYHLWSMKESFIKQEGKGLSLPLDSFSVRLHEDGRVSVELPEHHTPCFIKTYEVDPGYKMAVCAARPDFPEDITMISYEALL
Sfp PPTase gel – Blocks Sfp PPTase activity, gel read-out; shares compounds with Sfp inh; purified Sfp, gel-based phosphopantetheinylation read-out; Potency, µM, usual class: inhibitors; 210 compounds, 20% hits;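 active = potency below 100 µM; inconclusive = dose-dependent response but potency above 100 µM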;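 also: band intensities scaled against SCH202676 control wells before curve fitting; potency is an IC50 for inhibitors of Sfp transfer activity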
* marks the source's active call; other numbers are inactive results; i = inactive; ? = inconclusive; . = no result shown; [ ] = dose if it differs, or a comment. Compounds with a hit are over-represented: about 8.5% of the library has one in this group of screens. Unless noted, calls follow the shape of the dose curve; as a rule, active = well fitted curve in the direction sought with a large enough effect; inconclusive = small, poorly fitted or top-dose-only effect, or another doubt; inactive = no such curve, though single readings can be large; an effect the other way counts as inactive or inconclusive.

SMILES | Sfp inh | ALDH1A1 inh-1 | RGS12 GoLoco inh | NPSR antag | FBPA coupling cs | KDM4E inh | ALDH1A1 inh-2 | Sfp inh conf | Sfp PPTase gel
CCc1ccc(NC(=O)C(CC)Sc2nc3cc4c(cc3c(=O)n2Cc2ccco2)OCO4)cc1 (configuration not stated) | 44.7µM* | 0.398µM* | 2.5% | ? | 0.2 | -4.6% | 0.224µM* | . | .
O=C(Nc1ccc(Br)cc1)c1cccc(S(=O)(=O)Nc2ccc(Br)cc2)c1 | 15.0% | . | . | . | 0.4 | . | . | . | .
O=C(O)C(c1ccccc1)N1C(=O)/C(=C\c2ccc(-c3ccc(Br)cc3)o2)SC1=S (configuration not stated) | -23.3% | . | . | . | 1.9 | . | . | . | .
COc1cc(SC)ccc1C(=O)N1CCN(Cc2ccccc2)CC1 | 14.9% | 0.6% | -7.7% | 0.0% | 1.7 | 11.5% | . | . | .
CCC(Sc1nc2cc(OC)c(OC)cc2c(=O)n1Cc1ccco1)C(=O)NCCOC (configuration not stated) | 7.8% | 0.794µM* | 4.4% | -20.6%[46.1 µM] | 1.3 | 7.2% | 0.251µM* | . | .
CCOC(=O)N1CCN(Cc2nc3c(c(=O)n(C)c(=O)n3C)n2Cc2cccc(C)c2)CC1 | -12.5% | 0.0794µM* | 1.5% | -21.1%[46.1 µM] | 6.5 | -6.7% | 0.0631µM* | . | .
O=C(CN1C(=O)C(=O)c2ccccc21)NCCc1ccccc1 | -16.3% | 0.0891µM* | 8.8% | -13.6% | -29.2 | 8.2% | 0.0631µM* | . | .
O=C(c1ccccc1)N1CCN(C(=S)NCc2ccco2)CC1 | 35.5µM* | ? | 3.6% | 2.9% | -1.2 | -2.9% | . | 33.2µM* | ?
O=C(O)CN(CCN(CC(=O)O)CC(=O)O)CC(=O)O.[Cu] | . | -2.3%[13.5 µM] | 9.3%[14.2 µM] | . | . | . | . | . | .
O=C(CN(Cc1ccccc1)C(=O)c1cc2c(s1)CCC2)NCc1cccs1 | 15.7% | 0.447µM* | 13.5% | ? | . | -4.3% | 0.0708µM* | . | .
Cn1c(SCC(=O)Nc2ccc3c(c2)OCCO3)nnc1-c1ccco1 | -3.2% | 0.0316µM* | . | -0.7%[46.1 µM] | -2.7 | -3.7% | 25.1µM* | . | .
CN1CCc2cccc3c2[C@@H]1Cc1ccc(O)c(O)c1-3 | 63.1µM* | 25.1µM* | 6.5% | 10.4% | -7.3 | 31.6µM* | . | 59.1µM* | 55.6µM*
CN(C)c1ccc(CN(C(=O)c2cccs2)C2CCS(=O)(=O)C2)cc1 (configuration not stated) | 3.2% | . | . | . | 0.6 | . | . | . | .
COc1ccc(OC)c(S(=O)(=O)n2ccnc2C(C)C)c1 | 15.5% | . | . | . | 3.9 | . | . | . | .
Oc1ccc(-c2nccc(-c3ccccn3)n2)cc1 | -21.0% | . | . | . | -0.6 | . | . | . | .
CCOC(=O)N1CCN(Cc2nc3c(c(=O)n(C)c(=O)n3C)n2Cc2cccc3ccccc23)CC1 | -1.5% | 0.1µM* | 1.5% | ? | 2.3 | 0.1% | 0.0398µM* | . | .
Cc1ccc2oc(=O)n(Cc3ccccc3)c2c1 | -4.7% | . | . | . | 1.9 | . | . | . | .
CCN(CC)C(=O)CN1C(=O)C(=O)c2ccccc21 | 6.2% | 0.02µM* | -1.5% | -17.4% | -6.5 | 4.0% | 0.0891µM* | . | .
CCOc1ccc(NC(=O)CN2CCN(CC(=O)c3ccc(OCC)cc3)CC2)cc1 | -5.6% | 1.41µM* | 10.2% | -11.5%[46.1 µM] | 5.3 | -15.1% | 4.47µM* | . | .
O=C(CC(Nc1ccccc1Cl)C(=O)O)c1ccccc1 (configuration not stated) | 3.98µM* | 0.126µM* | 0.1% | -7.8% | 4.4 | -23.7% | -23.5% | 13.2µM* | ?

Screens as filed in PubChem BioAssay.
